“And” between values parts separate entries of the source, which are not always exact repeats. Equal entries are not always repeated. Records with an inconclusive call do not appear. A structure can be active in one record and inactive in another. The source made the active and inactive calls. Unless noted, calls come from the whole dose curve; as a rule, active = well fitted curve in the direction sought with a large enough effect in the repeat runs; inconclusive = weak or mixed curves; inactive = no such curve, though single readings can be large; an effect the other way counts as inactive or inconclusive.

Consider seven compounds from PubChem BioAssay (Tox21).

A short description of assay [1]: qHTS assay to identify small molecule antagonists of the thyroid receptor (TR) signaling pathway - cell viability counter screen (AID 743064). Note: nearly all actives have a fitted effect of over 50% in size. Note: potency is the fitted concentration of half-maximal effect. The gist of the method: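 Rat GH3 pituitary tumor cells stably expressing two TR response elements driving luciferase were plated, rested 4 h, then dosed with library compounds and T3 (1 nM final). After 23.5 h at 37 °C, CellTiter-Fluor was added for 30 min and fluorescence recorded.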
Background: In qHTS, concentration-response curves come from the screen itself.

Assay [2] concerns thyroid hormone receptor (rat, GH3 cells). In words: qHTS assay to identify small molecule agonists of the thyroid receptor (TR) signaling pathway (AID 743066; calls by dose curve).
In assay [3] the target is Estrogen receptor (Homo sapiens) (UniProt P03372). In words: qHTS assay to identify small molecule antagonists of the estrogen receptor alpha (ER-alpha) signaling pathway (AID 743069; active = well fitted curve in the direction sought with a large enough effect in the signal ratio in the repeat runs, not every such curve was filed as active; the % refers to the signal ratio). The gist of the method: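 HEK293 ER-alpha-UAS-bla GripTite cells, held overnight in 2% charcoal-stripped FBS, 5,000 cells/well, preincubated 4 h, then compound plus 17beta-estradiol for 18 h at 37C. Beta-lactamase read by LiveBLAzer B/G FRET substrate, 2 h at room temperature.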
Chain of Estrogen receptor (Homo sapiens) (P03372 whole entry, looked up): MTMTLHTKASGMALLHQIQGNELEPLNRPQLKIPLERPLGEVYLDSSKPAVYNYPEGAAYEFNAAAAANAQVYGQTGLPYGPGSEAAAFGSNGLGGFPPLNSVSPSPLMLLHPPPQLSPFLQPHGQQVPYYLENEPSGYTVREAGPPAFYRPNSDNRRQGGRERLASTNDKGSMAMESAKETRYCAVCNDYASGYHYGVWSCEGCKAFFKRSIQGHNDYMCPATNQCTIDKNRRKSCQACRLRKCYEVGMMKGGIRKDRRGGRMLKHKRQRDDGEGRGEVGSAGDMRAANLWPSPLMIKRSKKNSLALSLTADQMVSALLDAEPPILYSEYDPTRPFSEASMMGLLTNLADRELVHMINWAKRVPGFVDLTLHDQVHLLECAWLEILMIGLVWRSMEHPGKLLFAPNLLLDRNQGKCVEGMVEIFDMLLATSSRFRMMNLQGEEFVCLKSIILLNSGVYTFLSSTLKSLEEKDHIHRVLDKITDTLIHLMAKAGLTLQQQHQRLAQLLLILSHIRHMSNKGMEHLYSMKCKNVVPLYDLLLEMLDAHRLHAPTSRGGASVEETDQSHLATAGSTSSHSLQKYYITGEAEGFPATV

The nature of assay [4]: qHTS assay to identify small molecule antagonists of the estrogen receptor alpha (ER-alpha) signaling pathway - cell viability counter screen (AID 743074; calls by dose curve;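 note: HEK293 cells carrying ER-alpha-UAS-bla reporter stimulated with 17beta-estradiol; nearly all actives have a fitted effect of over 45% in size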).
The target in assay [5] is Estrogen receptor (Homo sapiens) (UniProt P03372). In words: qHTS assay to identify small molecule agonists of the estrogen receptor alpha (ER-alpha) signaling pathway (AID 743075; calls by dose curve).
Assay [6] has the same target. In words: qHTS assay to identify small molecule agonists of the estrogen receptor alpha (ER-alpha) signaling pathway using the BG1 cell line (AID 743079). Note: nearly all actives have a fitted effect of over 20% in size.
Assay [7] can be described thus: qHTS assay to identify small molecule antagonists of the estrogen receptor alpha (ER-alpha) signaling pathway using the BG1 cell line (AID 743080; calls by dose curve;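 note: BG1 cells stimulated with 17beta-estradiol alongside compound; series mostly up to about 70 µM; nearly all actives have a fitted effect of over 25% in size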). A digest of the protocol: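 Endogenous full-length ER-alpha in BG1-Luc-4E2 cells drives a stably integrated 4×ERE luciferase gene; compounds were tested against 17beta-estradiol over 21.5 h, with luminescence and multiplexed viability fluorescence recorded.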

Assay [8] in a line: qHTS assay to identify small molecule antagonists of the estrogen receptor alpha (ER-alpha) signaling pathway using the BG1 cell line - cell viability counter screen (AID 743081).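 Note: compound given together with 17beta-estradiol as the ER stimulus; nearly all actives have a fitted effect of over 45% in size.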 Note: potency is the fitted concentration of half-maximal effect.
A further assay addresses Aromatase (Homo sapiens) (UniProt P11511). In words: qHTS assay to identify aromatase inhibitors (AID 743083). Note: nearly all actives have a fitted effect of over 55% in size. Note: potency is the fitted concentration of half-maximal effect.
Assay [9] can be described thus: qHTS assay to identify aromatase inhibitors - cell viability counter screen (AID 743084).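 Note: cells stimulated with testosterone during compound exposure; nearly all actives have a fitted effect of over 55% in size.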 Note: potency is the fitted concentration of half-maximal effect.
For assay [10], the target named is Aryl hydrocarbon receptor (Homo sapiens) (UniProt P35869). In words: qHTS assay to identify small molecule that activate the aryl hydrocarbon receptor (AhR) signaling pathway (AID 743085).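 For activation: HG2L7.5c1 human HepG2 liver cells with stably integrated DRE-driven firefly reporter; series mostly up to about 70 µM.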 Note: nearly all actives have a fitted effect of over 15% in size. Note: potency is the fitted concentration of half-maximal effect. The gist of the method:
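Compounds were tested in HepG2 hepatocellular carcinoma cells harbouring a stably integrated luciferase gene under control of 20 DREs. Increased reporter signal after 24 h treatment at 37C was taken as AhR activation.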

The nature of assay [11]: qHTS assay to identify small molecule that activate the aryl hydrocarbon receptor (AhR) signaling pathway - cell viability counter screen (AID 743086).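 Note: HepG2 liver cells carrying the AhR DRE luciferase reporter; series mostly up to about 70 µM; nearly all actives have a fitted effect of over 45% in size.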 A digest of the protocol: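 HepG2-AhR-luc (HG2L7.5c1) cells, 4000/well, treated 24 h at 37 C with compound; viability measured as CellTiter-Fluor fluorescence after 30 min in the same wells as the luciferase read.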
The target in assay [12] is Peroxisome proliferator-activated receptor gamma (Homo sapiens) (UniProt P37231). In words: qHTS assay to identify small molecule agonists of the peroxisome proliferator-activated receptor gamma (PPARg) signaling pathway (AID 743094; active = well fitted activation curve with a large enough effect in the signal ratio in the repeat runs, not every such curve was filed as active; the % refers to the signal ratio). The gist of the method: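 GeneBLAzer PPARg UAS-bla HEK293H cells carrying a stably integrated beta-lactamase reporter were pre-incubated 5 h at 37C, then exposed to compounds in DMSO for 17 h at 37C; LiveBLAzer B/G FRET substrate was added for 1 h at room temperature and fluorescence read.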
Chain of Peroxisome proliferator-activated receptor gamma (Homo sapiens) (P37231 whole entry, looked up): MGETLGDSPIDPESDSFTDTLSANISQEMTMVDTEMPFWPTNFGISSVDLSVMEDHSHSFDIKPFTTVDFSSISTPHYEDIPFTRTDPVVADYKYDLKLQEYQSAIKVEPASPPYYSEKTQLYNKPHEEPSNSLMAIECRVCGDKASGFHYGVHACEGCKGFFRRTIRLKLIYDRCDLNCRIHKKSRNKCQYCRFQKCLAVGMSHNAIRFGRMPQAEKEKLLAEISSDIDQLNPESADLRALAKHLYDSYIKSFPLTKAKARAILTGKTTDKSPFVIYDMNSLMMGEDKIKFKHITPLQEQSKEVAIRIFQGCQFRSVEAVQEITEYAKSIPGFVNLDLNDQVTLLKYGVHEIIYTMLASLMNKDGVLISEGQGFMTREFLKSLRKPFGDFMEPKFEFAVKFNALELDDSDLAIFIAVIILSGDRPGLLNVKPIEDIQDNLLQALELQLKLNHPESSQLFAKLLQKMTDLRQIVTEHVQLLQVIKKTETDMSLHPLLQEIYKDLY

A short description of assay [13]: qHTS assay to identify small molecule antagonists of the peroxisome proliferator-activated receptor gamma (PPARg) signaling pathway - cell viability counter screen (AID 743194). Note: nearly all actives have a fitted effect of over 55% in size. Note: potency is the fitted concentration of half-maximal effect. A digest of the protocol:
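Cytotoxicity counter screen in PPARg-bla HEK293H cells, same wells as reporter assay. Compounds plus 50 nM rosiglitazone (final) for 17 h at 37 C, then viability read by CellTiter-Glo luminescence.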

The nature of assay [14]: qHTS assay for small molecule agonists of the antioxidant response element (ARE) signaling pathway (AID 743202; active = well fitted activation curve with a large enough effect in the signal ratio in the repeat runs, not every such curve was filed as active; the % refers to the signal ratio; note: potency is the fitted concentration of half-maximal effect). The gist of the method:
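ARE-bla HepG2 cells (beta-lactamase reporter under the antioxidant response element), plated 5 hours, then exposed to compounds 16 hours at 37 C. LiveBLAzer B/G FRET substrate added for 2 hours at room temperature; fluorescence intensity read.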

Assay [15] is described as follows: qHTS assay for small molecule agonists of the antioxidant response element (ARE) signaling pathway - cell viability counter screen (AID 743203; calls by dose curve; note: nearly all actives have a fitted effect of over 55% in size; note: potency is the fitted concentration of half-maximal effect). A digest of the protocol:
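CellSensor ARE-bla HepG2 cells, 2,000 per well, rested 5 hrs at 37C/5% CO2, then exposed to compound in DMSO for 16 hrs; viability read as CellTiter-Glo luminescence after 30 min at room temperature, in the reporter wells.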

The nature of assay [16]: qHTS assay for small molecule activators of the heat shock response signaling pathway - cell viability counter screen (AID 743209). Note: nearly all actives have a fitted effect of over 50% in size. Note: potency is the fitted concentration of half-maximal effect. The gist of the method: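 CellSensor HSE-bla HeLa cells, plated overnight at 37 C/5% CO2, were exposed to compounds in DMSO for 5 h at 37 C. Viability was then read in the same wells by CellTiter-Glo luminescence after 30 min at room temperature.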

Assay [17] is described as follows: qHTS assay to identify small molecule antagonists of the thyroid receptor (TR) signaling pathway (AID 743065). The gist of the method:
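GH3.TRE-Luc rat pituitary cells (two TREs driving luciferase) were dosed with compound, then stimulated with 1 nM T3 (final) for 23.5 h at 37 C. ONE-Glo luminescence was the read-out, with CellTiter-Fluor fluorescence as the cytotoxicity counter-screen.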

For assay [18], the target named is Peroxisome proliferator-activated receptor gamma (Homo sapiens) (UniProt P37231). In words: qHTS assay to identify small molecule antagonists of the peroxisome proliferator-activated receptor gamma (PPARg) signaling pathway (AID 743191; calls by dose curve; note: series mostly up to about 63 µM; nearly all actives have a fitted effect of over 30% in size). A digest of the protocol: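 GeneBLAzer PPARg UAS-bla HEK293H cells, 5 h post-plating, exposed to compounds 17 h at 37C. LiveBLAzer B/G FRET substrate added for 1 h at room temperature; beta-lactamase reporter read by fluorescence intensity.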

Assay [19] is described as follows: qHTS assay for small molecule activators of the heat shock response signaling pathway (AID 743210; active = well fitted activation curve with a large enough effect in the signal ratio in the repeat runs, with a control signal flat, not every such curve was filed as active; the % refers to the signal ratio; note: series mostly up to about 63 µM). A digest of the protocol: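 HSE-bla HeLa cells (beta-lactamase reporter under heat shock response elements), plated overnight, then exposed to compounds 5 h at 37 C; LiveBLAzer B/G FRET substrate added, 2.5 h at room temperature, fluorescence intensity read.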

Chain of Aromatase (Homo sapiens) (P11511 whole entry, looked up): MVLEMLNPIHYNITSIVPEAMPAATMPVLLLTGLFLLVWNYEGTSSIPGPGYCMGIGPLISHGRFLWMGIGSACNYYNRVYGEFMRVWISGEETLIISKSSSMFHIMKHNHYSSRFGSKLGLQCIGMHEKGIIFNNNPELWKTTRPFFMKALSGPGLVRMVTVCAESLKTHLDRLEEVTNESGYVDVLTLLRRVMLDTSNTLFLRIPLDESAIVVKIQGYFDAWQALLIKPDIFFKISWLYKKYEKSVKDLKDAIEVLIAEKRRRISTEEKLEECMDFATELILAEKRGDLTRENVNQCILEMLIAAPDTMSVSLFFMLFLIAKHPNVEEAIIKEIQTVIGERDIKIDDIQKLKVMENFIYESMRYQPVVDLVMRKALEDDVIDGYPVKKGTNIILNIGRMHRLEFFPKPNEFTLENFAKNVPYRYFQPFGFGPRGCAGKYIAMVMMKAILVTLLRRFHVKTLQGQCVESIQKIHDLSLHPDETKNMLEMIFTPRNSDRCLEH
Chain of Aryl hydrocarbon receptor (Homo sapiens) (P35869 whole entry, looked up): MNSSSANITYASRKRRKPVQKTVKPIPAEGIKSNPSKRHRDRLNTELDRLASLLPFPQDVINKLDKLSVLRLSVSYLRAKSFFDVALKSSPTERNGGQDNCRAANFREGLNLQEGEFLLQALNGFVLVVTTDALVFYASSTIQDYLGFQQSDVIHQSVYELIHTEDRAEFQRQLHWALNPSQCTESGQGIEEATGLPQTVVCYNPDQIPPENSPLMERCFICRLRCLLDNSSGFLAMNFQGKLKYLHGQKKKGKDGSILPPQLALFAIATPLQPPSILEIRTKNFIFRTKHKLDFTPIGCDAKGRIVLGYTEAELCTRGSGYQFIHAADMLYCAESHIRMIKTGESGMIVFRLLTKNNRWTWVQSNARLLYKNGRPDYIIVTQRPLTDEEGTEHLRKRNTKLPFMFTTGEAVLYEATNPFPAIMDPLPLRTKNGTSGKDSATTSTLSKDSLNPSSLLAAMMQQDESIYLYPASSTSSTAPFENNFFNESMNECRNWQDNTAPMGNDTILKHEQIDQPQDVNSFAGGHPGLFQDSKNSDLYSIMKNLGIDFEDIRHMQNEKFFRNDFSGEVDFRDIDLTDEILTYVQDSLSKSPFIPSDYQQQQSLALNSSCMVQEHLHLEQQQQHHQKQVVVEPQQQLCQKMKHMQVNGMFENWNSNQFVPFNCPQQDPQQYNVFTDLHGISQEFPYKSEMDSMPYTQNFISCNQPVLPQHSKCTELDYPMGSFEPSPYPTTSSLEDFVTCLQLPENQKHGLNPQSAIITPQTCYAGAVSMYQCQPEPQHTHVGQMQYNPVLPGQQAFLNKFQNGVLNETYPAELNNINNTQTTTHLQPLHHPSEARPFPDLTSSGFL

Take `CCOc1ccc2ccccc2c1C(=O)N[C@@H]1C(=O)N2[C@@H]1SC(C)(C)[C@@H]2C(=O)O`: the Potency entry in assay [1], in assay [3], in assay [4], in [5], in assay [6] and in assay [7] was “inactive” each time. Further, the Potency entry (in assay [8]; in the assay with Aromatase (Homo sapiens); in assay [9]; in [10]; in [11]; in assay [12]) was “inactive” each time. The Potency result in [13], in assay [15] and in assay [16] was “inactive” each time. Besides, the result in assay [2] was inactive. Further, the Potency in assay [14] was 4.73 µM (active).
Regarding `COc1cc2nc(N3CCN(C(=O)c4ccco4)CC3)nc(N)c2cc1OC`, the Potency in [1] and in assay [17] was 8.41 µM (active) throughout. In addition, the Potency entry in assay [4], in assay [5], in assay [6], in [7], in assay [8] and in [12] was “inactive” each time. For the same compound, the Potency entry in assay [18], in assay [13], in assay [15], in assay [16] and in assay [19] was “inactive” each time.
Regarding `CC(C)(C)c1ccc(C(O)CCCN2CCC(C(O)(c3ccccc3)c3ccccc3)CC2)cc1` (centres undefined), the Potency entry was “inactive and 5.96 µM (active)” in assay [1]; “inactive and 29.8 µM (active)” with Aromatase (Homo sapiens); 13.3 µM (active) in [13]; 11.9 µM (active) in assay [15]; 21.1 µM (active) in assay [16]. Further, the compound was called inactive in assay [2]. Further, the Potency entry in assay [3], in assay [4], in assay [5], in assay [6], in assay [7] and in assay [8] was “inactive” each time. The Potency result in [9], in assay [10], in assay [11] and in [12] was “inactive” in each case.
Turning to `Cc1ccc(N/N=c2\c(=O)cc/c(=N\Nc3ccc(S(=O)(=O)O)cc3)c2=O)c(C)c1`, the Potency was 61.1 µM (active) in assay [1], 54.5 µM (active) in [8], 27.3 µM (active) in assay [9] and 8.63 µM (active) in [10]. Moreover, in assay [2], the compound was called inactive. Moreover, the Potency entry (in assay [3]; in assay [4]; in assay [5]; in [6]; in assay [7]; with Aromatase (Homo sapiens)) was “inactive” throughout. The Potency result in assay [12], in assay [18], in assay [13], in assay [14], in assay [15] and in [16] was “inactive” each time. Moreover, the Potency result in assay [19] is “inactive”.
In the case of `COCCOc1cc2cc(C(=O)NC3CCN(C(C)C)CC3)n(CC(=O)Nc3ccc(Cl)cn3)c2cn1`, the Potency in assay [1] is 60.4 µM (active); in assay [10], 48 µM (active). For the same compound, the call in [2] was inactive. For the same compound, the Potency result (in assay [4]; in [8]; with Aromatase (Homo sapiens); in assay [9]; in assay [11]; in [13]) was “inactive” in each case.
For the compound `CN1CCC[C@@H]1CCO[C@](C)(c1ccccc1)c1ccc(Cl)cc1`, the Potency is 23.7 µM (active) in assay [1], 26.6 µM (active) in assay [17] and 29.8 µM (active) in [15]. Also, the Potency result in assay [4], in [8], in assay [10], in assay [16] and in [19] was “inactive” in each case.
`Cc1cc(-c2ccc(N=Nc3cc(S(=O)(=O)O)c4ccccc4c3N)c(C)c2)ccc1N=Nc1cc(S(=O)(=O)O)c2ccccc2c1N`: the Potency in [1] was 61.4 µM (active); in [17] it was 27.4 µM (active); in assay [8] it was 30.8 µM (active); in assay [14] it was 12.3 µM (active). Further, in assay [2], the compound was classed as inactive. Also, the Potency result in assay [9], in assay [10], in assay [11], in assay [18], in assay [13] and in [15] was “inactive” each time. The Potency entry in assay [16] and in [19] was “inactive” in each case.
